Reference: the supplement of paper PMC10338343
± gives the standard deviation. Whole data set: some 5,500 sequences, median “pre-steady-state target cleavage rate” near 0.1, cut for the highest 2% near 0.64. Only a selection was taken, and the highest values are over-represented in it overall.

system: MIWI (PIWIL1) piRISC loaded with piRNA #2 (30 nt); experiment: pre-steady-state target cleavage rate (min^-1); MIWI and MILI are mouse PIWI proteins and EfPiwi is from a freshwater sponge; tags in brackets are library labels; higher = faster piRNA-guided slicing of the target; conditions: guide: piRNA #2 5'p-UUAGGUAACCCAGUAGAUCCAGAGGAAUUC; auxiliary factor: 500 nM mouse GTSF1
Procedure: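 Cleave-'n-Seq: a library of target RNAs (target site embedded in constant flanks, ACAGCATTCCGCGTTAGTGATATCCG... 5' flank; DNA-blocked outside the site) at 0.1 nM was incubated with 1 nM active mouse MILI or MIWI piRISC (synthetic 5'-monophosphorylated piRNA guide) with or without 500 nM mouse GTSF1 at 33 °C for 1 min to 16 h. Uncleaved targets were sequenced and normalised to non-target controls, and the pooled three trials were fitted to a burst-and-steady-state model to give the pre-steady-state cleavage rate (min^-1; k3 is constrained to at most 1e-4). Sequence is the target site only; target names encode pairing extent (gX:gY) and contiguous / 1-mismatch / 2-mismatch / bulge geometry. Fits with R² ≤ 0 are excluded.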

Q: CUAUACCUCUGGAUCUACUGGGUUACCUAA was tested. Which “pre-steady-state target cleavage rate” value did it give?
A: 0.544 ± 0.084

Q: Which “pre-steady-state target cleavage rate” value does the source give for CUAUUCCUCUGCUUCUACUGGGUUACCUAA here?
A: 0.516 ± 0.04

Q: Which “pre-steady-state target cleavage rate” value does the source give for CUUUUCCUCUGGACCUACUGGGUUACCUAA here?
A: 0.157 ± 0.02

Q: GAAUUCCUCUGGAUUUACUGGGUUACCUAA was tested. Which “pre-steady-state target cleavage rate” value did it give?
A: 0.425 ± 0.073

Q: For GAAUUCCUCUGAGAUCUACUGGGUUACCUAA, which “pre-steady-state target cleavage rate” value is on record?
A: 0.381 ± 0.046

Q: CUUAAGGUCUGGAUGUACUGGCUUACCUAA was tested. Which “pre-steady-state target cleavage rate” value did it give?
A: 0.0442 ± 0.028

Q: For CUUAACCUCAGGAUCUAGUGGGUUACCUAA, which “pre-steady-state target cleavage rate” value is on record?
A: 0.128 ± 0.017

Q: Which “pre-steady-state target cleavage rate” value does the source give for CAUUUCCUCUGGUUCUACUGGGUUACCUAA here?
A: 0.772 ± 0.046

Q: GAAUUCGUCUGGAUCUACUGGGUUAGCUAA was tested. Which “pre-steady-state target cleavage rate” value did it give?
A: 0.293 ± 0.068

Q: How did the “pre-steady-state target cleavage rate” value turn out when CAAUUCCUCUCGAUGUACUGGGUUACCUAA was run?
A: 0.672 ± 0.056

Q: CAAUUCCUCUUGGAUCUACUGGGUUACCUAA was tested. Which “pre-steady-state target cleavage rate” value did it give?
A: 0.358 ± 0.046

Q: Which “pre-steady-state target cleavage rate” value does the source give for CUAUUCCUCUGGAUCUACUGUGUUACCUAA here?
A: 0.696 ± 0.073

Q: For CAUUUCCUCUGGAACUACUGGGUUACCUAA, which “pre-steady-state target cleavage rate” value is on record?
A: 0.612 ± 0.044

Q: CUUAUCCUCUCGAUCUACUGCGUUACCUAA was tested. Which “pre-steady-state target cleavage rate” value did it give?
A: 0.636 ± 0.048

Q: Which “pre-steady-state target cleavage rate” value does the source give for CUUUUCCUCAGGAUCUACUGGGUUACGUAA here?
A: 0.523 ± 0.067

Q: With CUAAUCCUCUGGUUCUACUGGGUUACCUAA as the sequence, how does the “pre-steady-state target cleavage rate” value read?
A: 0.755 ± 0.048

Q: Which “pre-steady-state target cleavage rate” value does the source give for CAAUUCCACUGGAUCUACUGGGUUAGCUAA here?
A: 0.223 ± 0.076

Q: Which “pre-steady-state target cleavage rate” value does the source give for CUAUUCCUCUGCAUCUUCUGGGUUACCUAA here?
A: 0.316 ± 0.028

Q: For CUUAUCCUCUGGAUCUACUGGGUUACCAUA, which “pre-steady-state target cleavage rate” value is on record?
A: 0.497 ± 0.069

Q: For CUUAACCACUGGAUCUACUGGGUUACGUAA, which “pre-steady-state target cleavage rate” value is on record?
A: 0.402 ± 0.031

Q: For CUUAAGGAGAGGUUCUACUGGGUUUCCUAA, which “pre-steady-state target cleavage rate” value is on record?
A: 0.00421 ± 0.0042

Q: Which “pre-steady-state target cleavage rate” value does the source give for CUUAUCCUCUGGAUCUACUGGGUUACAUAA here?
A: 0.742 ± 0.048

Q: CAAUUCCUCUGGAUCUUCUGGGUUACCUAA was tested. Which “pre-steady-state target cleavage rate” value did it give?
A: 0.49 ± 0.065

Q: With GAAUUCCUCUCGAUCUACUGCGUUACCUAA as the sequence, how does the “pre-steady-state target cleavage rate” value read?
A: 0.691 ± 0.063

Q: Which “pre-steady-state target cleavage rate” value does the source give for CAAUUCCUCUGGAACUACUGGGUUUCCUAA here?
A: 0.348 ± 0.1

Q: Which “pre-steady-state target cleavage rate” value does the source give for CAAUUCCUCUGAGAUCUACUGGGUUACCUAA here?
A: 0.545 ± 0.057

Q: How did the “pre-steady-state target cleavage rate” value turn out when CUAUUCCUCUUGGAUCUACUGGGUUACCUAA was run?
A: 0.433 ± 0.046

Q: With CUAUUCCUCUGGUUCUACUGGGUUACCUAA as the sequence, how does the “pre-steady-state target cleavage rate” value read?
A: 0.711 ± 0.043

Q: How did the “pre-steady-state target cleavage rate” value turn out when CAAUUCCUCUGGUUCUACUGGGUUACCUAA was run?
A: 0.868 ± 0.05

Q: With CUUAAGCUCUGGAACUACUCGGUUACCUAA as the sequence, how does the “pre-steady-state target cleavage rate” value read?
A: 0.0422 ± 0.011

Q: For CUUAACCUCUGGAACUACUGGGUUAGCUAA, which “pre-steady-state target cleavage rate” value is on record?
A: 0.103 ± 0.016

Q: Which “pre-steady-state target cleavage rate” value does the source give for CUUUUCCUCUCCAUCUACUGGGUUACCUAA here?
A: 0.554 ± 0.044

Q: GAAUUCCUCUCGGAUCUACUGGGUUACCUAA was tested. Which “pre-steady-state target cleavage rate” value did it give?
A: 0.442 ± 0.048

Q: Which “pre-steady-state target cleavage rate” value does the source give for CUUUUCCACUCGAUCUACUGGGUUACCUAA here?
A: 0.547 ± 0.033

Q: With GAAUUCCUCUGGAUCUAGUGGGUUUCCUAA as the sequence, how does the “pre-steady-state target cleavage rate” value read?
A: 0.108 ± 0.019

Q: How did the “pre-steady-state target cleavage rate” value turn out when GAAUUCCUCAGGAUCUACUGGGUUACCUAA was run?
A: 0.483 ± 0.048

Q: GAAAUCCUCUCGAUCUACUGGGUUACCUAA was tested. Which “pre-steady-state target cleavage rate” value did it give?
A: 0.586 ± 0.054

Q: Which “pre-steady-state target cleavage rate” value does the source give for CAAUUCCUCAGGAUCUACUGCGUUACCUAA here?
A: 0.674 ± 0.071

Q: How did the “pre-steady-state target cleavage rate” value turn out when CUAUUCCUCUGGAUCUACUGGGUUACCAAA was run?
A: 0.477 ± 0.061

Q: How did the “pre-steady-state target cleavage rate” value turn out when GAAUUCCUCCGGAUCUACUGGGUUACCUAA was run?
A: 0.407 ± 0.058

Q: How did the “pre-steady-state target cleavage rate” value turn out when CAAUUCCUCUGGUUCUACUCGGUUACCUAA was run?
A: 0.167 ± 0.014

Q: How did the “pre-steady-state target cleavage rate” value turn out when CUAUUCCUCUGGUUCUACUGGGUUACCUUA was run?
A: 0.371 ± 0.057

Q: CUUAACCUCUGGAUCUACAGGGUUAGCUAA was tested. Which “pre-steady-state target cleavage rate” value did it give?
A: 0.0376 ± 0.0069

Q: For CUUUUCCUCUCGAUCAACUGGGUUACCUAA, which “pre-steady-state target cleavage rate” value is on record?
A: 0.553 ± 0.039

Q: Which “pre-steady-state target cleavage rate” value does the source give for CUUUUCCUCUUGGAUCUACUGGGUUACCUAA here?
A: 0.346 ± 0.033

Q: With CUUAAGGACGGGAUCUACUGGGUUACCUAA as the sequence, how does the “pre-steady-state target cleavage rate” value read?
A: 0.0681 ± 0.038

Q: Which “pre-steady-state target cleavage rate” value does the source give for CAAUUCCUCUGGGUCUACUGGGUUACCUAA here?
A: 0.562 ± 0.037

Q: With CAAAUCCUCUGGUUCUACUGGGUUACCUAA as the sequence, how does the “pre-steady-state target cleavage rate” value read?
A: 0.79 ± 0.044

Q: Which “pre-steady-state target cleavage rate” value does the source give for CUUAACCUCUGGAUCUACUGGGUAAGCUAA here?
A: 0.05 ± 0.0099

Q: Which “pre-steady-state target cleavage rate” value does the source give for CUUUUCCUCUGGAUCUACUGGUUACCUAA here?
A: 0.0817 ± 0.016

Q: Which “pre-steady-state target cleavage rate” value does the source give for CUUAAGUUCUGGAUCUACUGGGUUACCUAA here?
A: 0.274 ± 0.04

Q: With CUUAUCCUGUGGAUCUACUGGGUUACCUAA as the sequence, how does the “pre-steady-state target cleavage rate” value read?
A: 0.443 ± 0.056

Q: With CAAUACCUCAGGAUCUACUGGGUUACCUAA as the sequence, how does the “pre-steady-state target cleavage rate” value read?
A: 0.656 ± 0.061

Q: Which “pre-steady-state target cleavage rate” value does the source give for CUAUUCCUCUGGAUCUACUGCGUUACCUAA here?
A: 0.521 ± 0.065

Q: For GAAUUGCUCAGGAUCUACUGGGUUACCUAA, which “pre-steady-state target cleavage rate” value is on record?
A: 0.168 ± 0.037

Q: For GAAUUCCUCACCAUCUACUGGGUUACCUAA, which “pre-steady-state target cleavage rate” value is on record?
A: 0.455 ± 0.051

Q: Which “pre-steady-state target cleavage rate” value does the source give for CUAAUCCUCUGGAUCUACUGGGUUACCUAA here?
A: 0.412 ± 0.061

Q: How did the “pre-steady-state target cleavage rate” value turn out when CUUAUCCUCUCGAUCUACUGGGUUACCUAA was run?
A: 0.561 ± 0.04

Q: With CUUUUCCUCUGGAUCUACUGGGUUACCAAA as the sequence, how does the “pre-steady-state target cleavage rate” value read?
A: 0.477 ± 0.052

Q: CUUAUCCUCUGGAUCUACAGGGUUACCAAA was tested. Which “pre-steady-state target cleavage rate” value did it give?
A: 0.237 ± 0.03

Q: With CUUUUCCUCUCGAUCUUCUGGGUUACCUAA as the sequence, how does the “pre-steady-state target cleavage rate” value read?
A: 0.63 ± 0.051

Q: How did the “pre-steady-state target cleavage rate” value turn out when CAAUUCCUCUGGCAUCUACUGGGUUACCUAA was run?
A: 0.636 ± 0.17

Q: How did the “pre-steady-state target cleavage rate” value turn out when CUUUUCCUCUCGAUCUACUGGGUUUCCUAA was run?
A: 0.509 ± 0.058

Q: With CUUAUCCUCUGGAUCUACUGGUUACCUAA as the sequence, how does the “pre-steady-state target cleavage rate” value read?
A: 0.0947 ± 0.024

Q: Which “pre-steady-state target cleavage rate” value does the source give for CUUUUCCUCUGGAUCUACUGCGUUAGCUAA here?
A: 0.142 ± 0.048

Q: With CUUAAGCUCUGCAUCUACUGGGUUAGCUAA as the sequence, how does the “pre-steady-state target cleavage rate” value read?
A: 0.182 ± 0.027

Q: With CAAUUCCUCUCGAUCUACUGCGUUACCUAA as the sequence, how does the “pre-steady-state target cleavage rate” value read?
A: 0.907 ± 0.084

Q: For GAAUUCCUCUGGAUCUACUGGGUUAGCCUAA, which “pre-steady-state target cleavage rate” value is on record?
A: 0.299 ± 0.036

Q: How did the “pre-steady-state target cleavage rate” value turn out when CUUAACCUCUGGAUCUUCUGGGUUUCCUAA was run?
A: 0.042 ± 0.0092

Q: CUAUUCCUCUGGUUCUACUGGGUUUCCUAA was tested. Which “pre-steady-state target cleavage rate” value did it give?
A: 1.05 ± 0.44

Q: CAAUUCCUCUCGUUCUACUGGGUUACCUAA was tested. Which “pre-steady-state target cleavage rate” value did it give?
A: 0.82 ± 0.071

Q: With CUUUUCCUCUGGAACUAGUGGGUUACCUAA as the sequence, how does the “pre-steady-state target cleavage rate” value read?
A: 0.204 ± 0.025

Q: With CUUAAGGAGAGCGAUCUACUGGGUUACCUAA as the sequence, how does the “pre-steady-state target cleavage rate” value read?
A: 0.00514 ± 0.003

Q: How did the “pre-steady-state target cleavage rate” value turn out when CUUAAGGAGUGGUUCUACUGGGUUACCUUA was run?
A: 0.0165 ± 0.004
